Compounds without any hit were thinned out: in the full panel of roughly 79,000, 15% have a hit. Activity calls are given as the source filed them. No stated cut-off is given here; in the data, active means growth inhibition above about 70%; inactive means the rest.
Columns and labels:
[1] = NCI Yeast Anticancer Drug Screen. Data for the rad52 strain (AID 147);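 further: 0% = growth of vehicle-treated control cultures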; settings: S. cerevisiae rad52 mutant growth inhibition, stronger effect = higher value
Summary of the method: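 Here a repair-compromised yeast strain receives each compound; its growth is then quantified and normalised to vehicle-only controls.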

[2] = NCI Yeast Anticancer Drug Screen. Data for the wt1 strain (AID 149);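 further: 0% = growth of vehicle-treated wt1 cultures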; settings: S. cerevisiae wt1 strain (SPY 50644) growth inhibition, stronger effect = higher value
Summary of the method: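 The wt1 strain was treated with compounds, and growth was compared with vehicle-treated cultures to give inhibition.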

[3] = NCI Yeast Anticancer Drug Screen. Data for the rad50EPP+ strain (AID 151);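 further: 0% = growth of vehicle-treated control cultures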; settings: S. cerevisiae rad50 mutant strain, stronger effect = higher value
Summary of the method: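 Read-out is yeast growth inhibition relative to vehicle; cells used were the rad50EPP+ strain.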

[4] = NCI Yeast Anticancer Drug Screen. Data for the mgt1 strain (AID 153); settings: S. cerevisiae mgt1 mutant growth inhibition, stronger effect = higher value
Summary of the method: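 Measured: inhibition of mgt1 yeast growth by compound, normalized to vehicle-treated cultures.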

[5] = NCI Yeast Anticancer Drug Screen. Data for the rad50 strain (AID 155);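 further: 0% = growth of vehicle-only cultures of the same strain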; settings: S. cerevisiae rad50 strain growth inhibition, stronger effect = higher value
Summary of the method: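 Cells are treated with compound, grown, and their growth is then scored against vehicle-only cultures of the same repair-deficient yeast strain.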

[6] = NCI Yeast Anticancer Drug Screen. Data for the mec2-1 strain (AID 157); settings: S. cerevisiae mec2-1 strain, stronger effect = higher value
Summary of the method: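 Using mec2-1 yeast: add compound, measure growth, express inhibition versus vehicle-treated cultures.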

[7] = NCI Yeast Anticancer Drug Screen. Data for the rad14 strain (AID 159);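 further: 0% = growth of vehicle-treated control cultures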; settings: S. cerevisiae rad14 strain growth inhibition, stronger effect = higher value
Summary of the method: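 Readout: yeast growth inhibition, referenced to vehicle-only cultures. Strain bears a defined alteration in DNA damage repair.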

[8] = NCI Yeast Anticancer Drug Screen. Data for the sgs1 mgt1 strain (AID 161);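 further: 0% = growth of cultures given vehicle only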; settings: S. cerevisiae sgs1 mgt1 strain, stronger effect = higher value
Summary of the method: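 Percent growth inhibition was derived by comparing compound-exposed mutant yeast with vehicle-exposed cultures. The strain carries alterations in DNA damage repair.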

[9] = NCI Yeast Anticancer Drug Screen. Data for the CLN2oe strain (AID 163);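 further: 0% = growth of vehicle-only control cultures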; settings: S. cerevisiae CLN2oe strain, stronger effect = higher value
Summary of the method: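 Whole-cell yeast growth assay. A strain engineered for altered cell-cycle control received compound, and inhibition relative to vehicle-treated cultures was recorded.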

[10] = NCI Yeast Anticancer Drug Screen. Data for the cln2 rad14 strain (AID 165);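 further: 0% = growth equal to vehicle treated cultures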; settings: S. cerevisiae cln2 rad14 strain, stronger effect = higher value
Summary of the method: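 Yeast strain cln2 rad14, bearing defects in cell cycle control and DNA repair, serves as the test system; values reflect growth inhibition compared with vehicle.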

[11] = NCI Yeast Anticancer Drug Screen. Data for the bub3 strain (AID 167); settings: S. cerevisiae bub3 mutant strain, stronger effect = higher value
Summary of the method: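 Part of a panel of yeast mutants defective in DNA damage repair or cell cycle regulation. Each strain is grown with compound, and inhibition is calculated relative to solvent-treated cultures.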

[12] = NCI Yeast Anticancer Drug Screen. Data for the wt2 strain (AID 169);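 further: 0% = growth of vehicle-treated yeast cultures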; settings: S. cerevisiae wt2 strain growth inhibition, stronger effect = higher value
Summary of the method: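 Treated yeast vs. vehicle-treated yeast: growth inhibition determined.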

[13] = NCI Yeast Anticancer Drug Screen. Data for the mlh1 strain (AID 171);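 further: 0% = growth of vehicle-treated control cultures of the same strain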; settings: S. cerevisiae mlh1 strain growth inhibition, stronger effect = higher value
Summary of the method: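 A yeast strain with a defined genetic lesion serves as the test organism. Cultures receive compound or vehicle, and growth is measured.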

[14] = NCI Yeast Anticancer Drug Screen. Data for the mlh1 rad18 strain (AID 175); settings: S. cerevisiae mlh1 rad18 strain growth inhibition, stronger effect = higher value
Summary of the method: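 Steps: expose repair-defective yeast to compound; measure growth; express inhibition against vehicle-treated controls.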

[15] = NCI Yeast Anticancer Drug Screen. Data for the rad18 strain (AID 177); settings: S. cerevisiae rad18 mutant growth inhibition, stronger effect = higher value
Summary of the method: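 Measured value is growth inhibition of a yeast strain bearing a DNA repair alteration, referenced to vehicle-treated cells.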

[16] = NCI Yeast Anticancer Drug Screen. Data for the sgs1 strain (AID 173);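 further: 0% = growth of vehicle-only control cultures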; settings: S. cerevisiae sgs1 mutant, stronger effect = higher value
Summary of the method: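 A genetically defined yeast mutant is incubated with the test compound, and its growth is compared to that of the same strain given vehicle.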

[17] = at 5.0 µM (retest, dose inferred, filed as 0.5)
[18] = at 50.0 µM (retest, dose inferred, filed as 5.0)

Measured: growth inhibition

Cc1ccc(C)c(C(=N)c2ccccc2Cc2ccccc2)c1
active: [1]; at 11.0 µM 70% | [1]; at 33.0 µM 94% | [1]; at 100.0 µM 97% | [2]; at 33.0 µM 90% | [2]; at 100.0 µM 97% | [3]; at 33.0 µM 84% | [3]; at 100.0 µM 94% | [4]; at 11.0 µM 75% | [4]; at 33.0 µM 94% | [4]; at 100.0 µM 97% | [5]; at 11.0 µM 71% | [5]; at 33.0 µM 92% | [5]; [18] 96% | [5]; at 50.0 µM 98.4% | [5]; at 100.0 µM 95% | [6]; at 11.0 µM 72% | [6]; at 33.0 µM 95% | [6]; [18] 94% | [6]; at 50.0 µM 97.3% | [6]; at 100.0 µM 97% | [7]; at 33.0 µM 93% | [7]; at 100.0 µM 98% | [8]; [18] 94% | [8]; at 50.0 µM 97.5% | [9]; at 33.0 µM 95% | [9]; at 100.0 µM 98% | [10]; [18] 93% | [10]; at 50.0 µM 93.4% | [11]; at 11.0 µM 77% | [11]; at 33.0 µM 96% | [11]; [18] 97% | [11]; at 50.0 µM 97.4% | [11]; at 100.0 µM 95% | [12]; at 11.0 µM 78% | [12]; at 33.0 µM 93% | [12]; at 100.0 µM 97% | [13]; at 11.0 µM 80% | [13]; at 33.0 µM 92% | [13]; at 100.0 µM 98% | [14]; [18] 94% | [14]; at 50.0 µM 98.2% | [15]; at 33.0 µM 94% | [15]; at 100.0 µM 96%
inactive: [1]; at 1.2 µM -5% | [1]; at 3.7 µM 17% | [2]; at 1.2 µM -3% | [2]; at 3.7 µM 10% | [2]; at 11.0 µM 35% | [3]; at 1.2 µM -4% | [3]; at 3.7 µM 2% | [3]; at 11.0 µM 31% | [4]; at 1.2 µM -3% | [4]; at 3.7 µM 37% | [5]; at 1.2 µM -1% | [5]; at 3.7 µM 7% | [5]; [17] 60% | [6]; at 1.2 µM 2% | [6]; at 3.7 µM 12% | [6]; [17] 0% | [7]; at 1.2 µM 0% | [7]; at 3.7 µM 31% | [7]; at 11.0 µM 52% | [8]; [17] 62% | [9]; at 1.2 µM -3% | [9]; at 3.7 µM 6% | [9]; at 11.0 µM 47% | [10]; [17] 18% | [11]; at 1.2 µM 7% | [11]; at 3.7 µM 29% | [11]; [17] 13% | [12]; at 1.2 µM -1% | [12]; at 3.7 µM 42% | [13]; at 1.2 µM 0% | [13]; at 3.7 µM 35% | [14]; [17] 45% | [15]; at 1.2 µM -3% | [15]; at 3.7 µM 20% | [15]; at 11.0 µM 67%

CC(/C=C/c1ccc([N+](=O)[O-])o1)=N/N1CC(CN2CCOCC2)OC1=O (stereo unspecified)
active: [1]; at 33.0 µM 94% | [1]; at 100.0 µM 98% | [2]; at 100.0 µM 96% | [3]; at 100.0 µM 76% | [4]; at 100.0 µM 85% | [5]; at 33.0 µM 90% | [5]; [18] 90% | [5]; at 50.0 µM 91.8% | [5]; at 100.0 µM 97% | [6]; [18] 90% | [6]; at 100.0 µM 94% | [7]; at 33.0 µM 90% | [7]; at 100.0 µM 99% | [8]; [18] 93% | [8]; at 50.0 µM 91.3% | [9]; at 100.0 µM 90% | [10]; [18] 90% | [11]; [18] 87% | [11]; at 100.0 µM 94% | [12]; at 33.0 µM 79% | [12]; at 100.0 µM 98% | [13]; at 100.0 µM 91% | [16]; at 33.0 µM 93% | [16]; at 100.0 µM 97% | [14]; [18] 95% | [14]; at 50.0 µM 93.5% | [15]; at 3.7 µM 89% | [15]; at 11.0 µM 97% | [15]; at 33.0 µM 97% | [15]; at 100.0 µM 98%
inactive: [1]; at 1.2 µM -5% | [1]; at 3.7 µM 5% | [1]; at 11.0 µM 48% | [2]; at 1.2 µM 2% | [2]; at 3.7 µM 11% | [2]; at 11.0 µM 36% | [2]; at 33.0 µM 66% | [3]; at 1.2 µM -4% | [3]; at 3.7 µM 4% | [3]; at 11.0 µM 34% | [3]; at 33.0 µM 58% | [4]; at 1.2 µM -2% | [4]; at 3.7 µM -4% | [4]; at 11.0 µM 12% | [4]; at 33.0 µM 30% | [5]; at 1.2 µM -9% | [5]; at 3.7 µM -6% | [5]; [17] 9% | [5]; at 11.0 µM 35% | [6]; at 1.2 µM 2% | [6]; at 3.7 µM 0% | [6]; [17] 7% | [6]; at 11.0 µM 1% | [6]; at 33.0 µM 29% | [6]; at 50.0 µM 55.6% | [7]; at 1.2 µM 4% | [7]; at 3.7 µM 10% | [7]; at 11.0 µM 55% | [8]; [17] 22% | [9]; at 1.2 µM -9% | [9]; at 3.7 µM -9% | [9]; at 11.0 µM -2% | [9]; at 33.0 µM 44% | [10]; [17] 6% | [10]; at 50.0 µM 53.5% | [11]; at 1.2 µM -6% | [11]; at 3.7 µM -3% | [11]; [17] 3% | [11]; at 11.0 µM 2% | [11]; at 33.0 µM 27% | [11]; at 50.0 µM 41.8% | [12]; at 1.2 µM -3% | [12]; at 3.7 µM 11% | [12]; at 11.0 µM 49% | [13]; at 1.2 µM -14% | [13]; at 3.7 µM -6% | [13]; at 11.0 µM -2% | [13]; at 33.0 µM 42% | [16]; at 1.2 µM -8% | [16]; at 3.7 µM 3% | [16]; at 11.0 µM 69% | [14]; [17] 63% | [15]; at 1.2 µM 24%

From PubChem BioAssay (NCI)
